# Assay results reported in PubChem BioAssay (NCATS).
# Results filed as inconclusive are left out. Where a call stands in place of a potency, no number is given. Values without a mark were called inactive. Active and inactive are the calls of the source. Calls come from the whole dose curve; as a rule, active = well fitted inhibition curve with a large enough effect; inconclusive = small, poorly fitted or top-dose-only effect; inactive = flat fitted curve, though single readings scatter.
# How the values were obtained:
# [1] = qHTS profiling for inhibitors of Plasmodium falciparum proliferation (AID 504749); note: nearly all actives have a fitted effect of over 60% in size; conditions: P. falciparum in erythrocytes, SYBR Green DNA, 72 h
# Summary of the method: (§1)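 Quantitative HTS: compounds pinned into medium, infected erythrocytes added (0.3% parasitemia, 2.5% hematocrit), 72 h culture at 37 C under 5% CO2. Saponin/Triton lysis with SYBR Green I, overnight RT, then fluorescence read.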
# 3D7 = experiment: as above; conditions: P. falciparum in erythrocytes, SYBR Green DNA, 72 h; series mostly up to 28.7 µM
# Summary of the method: as §1
# 7G8 = experiment: as above; conditions: P. falciparum in erythrocytes, SYBR Green DNA, 72 h; series mostly up to 28.7 µM
# Summary of the method: as §1
# AA1029 = experiment: as above; conditions: P. falciparum in erythrocytes, SYBR Green DNA, 72 h; series mostly up to 28.7 µM
# Summary of the method: as §1
# AS120 = experiment: as above; conditions: P. falciparum in erythrocytes, SYBR Green DNA, 72 h; series mostly up to 28.7 µM
# Summary of the method: as §1
# ATS189 = experiment: as above; conditions: P. falciparum in erythrocytes, SYBR Green DNA, 72 h; series mostly up to 28.7 µM
# Summary of the method: as §1
# ATS95 = experiment: as above; conditions: P. falciparum in erythrocytes, SYBR Green DNA, 72 h; series mostly up to 28.7 µM
# Summary of the method: as §1
# C2A = experiment: as above; conditions: P. falciparum in erythrocytes, SYBR Green DNA, 72 h; series mostly up to 28.7 µM
# Summary of the method: as §1
# CP185 = experiment: as above; conditions: P. falciparum in erythrocytes, SYBR Green DNA, 72 h; series mostly up to 28.7 µM
# Summary of the method: as §1
# CP191 = experiment: as above; conditions: P. falciparum in erythrocytes, SYBR Green DNA, 72 h; series mostly up to 28.7 µM
# Summary of the method: as §1
# [2] = at 28.7 µM (top of the series), parasite line A
# [3] = at 28.7 µM (top of the series), parasite line B
# [4] = at 12.8 µM (top of the series), parasite line A
# [5] = at 12.8 µM (top of the series), parasite line B
# Potency is the fitted concentration of half-maximal effect.
SMILES,"activity, negative = inhibition [1, 2]","activity, negative = inhibition [1, 3]",Potency (3D7),Potency (7G8),Potency (AA1029),Potency (AS120),Potency (ATS189),Potency (ATS95),Potency (C2A),Potency (CP185),Potency (CP191),Potency ([1]; parasite line A),Potency ([1]; parasite line B),"activity, negative = inhibition [1, 4]","activity, negative = inhibition [1, 5]"
C[C@]12C=CC(=O)C=C1CC[C@@H]1[C@@H]2C(=O)C[C@@]2(C)[C@H]1CC[C@]2(O)C(=O)CO,9.08%,14.6%,inactive,inactive,inactive,inactive,inactive,inactive,inactive,inactive,inactive,–,–,–,–
COc1cc(NCc2ccc3nc(N)nc(N)c3c2C)cc(OC)c1OC,–,–,0.0063 µM (active),0.0794 µM (active),1 µM (active),1 µM (active),0.282 µM (active),0.631 µM (active),0.631 µM (active),0.562 µM (active),0.251 µM (active),0.0035 µM (active),0.0071 µM (active),–,–
CCCc1nc(C)c2c(=O)[nH]c(-c3cc(S(=O)(=O)N4CCN(CC)CC4)ccc3OCC)nn12,-13.4%,-10.2%,inactive,7.08 µM (active),–,–,inactive,inactive,inactive,inactive,inactive,–,–,–,–
N=C(N)c1ccc(OCCCCCOc2ccc(C(=N)N)cc2)cc1,–,–,1.58 µM (active),0.199 µM (active),1 µM (active),0.891 µM (active),1.41 µM (active),1.12 µM (active),1.26 µM (active),1.12 µM (active),0.398 µM (active),1 µM (active),2.24 µM (active),–,–
CNNCc1ccc(C(=O)NC(C)C)cc1,0.0651%,-2.63%,inactive,–,inactive,inactive,inactive,inactive,inactive,inactive,–,–,–,–,–
Cc1ccnc2c1NC(=O)c1cccnc1N2C1CC1,0.983%,-17.2%,inactive,–,inactive,inactive,inactive,inactive,inactive,inactive,inactive,–,–,–,–
CN(C)CCc1c[nH]c2ccc(CS(=O)(=O)N3CCCC3)cc12,-2.84%,-4.67%,inactive,inactive,inactive,inactive,inactive,inactive,inactive,inactive,inactive,–,–,–,–
COc1cc(NS(=O)(=O)c2ccc(N)cc2)nc(OC)n1,–,–,inactive,inactive,inactive,inactive,inactive,inactive,inactive,inactive,inactive,–,–,5.18%,-3.51%
CC(C)(Sc1cc(C(C)(C)C)c(O)c(C(C)(C)C)c1)Sc1cc(C(C)(C)C)c(O)c(C(C)(C)C)c1,–,–,3.55 µM (active),–,inactive,inactive,inactive,inactive,inactive,inactive,inactive,–,–,6.04%,8.09%
S=P(N1CC1)(N1CC1)N1CC1,-0.685%,-0.221%,inactive,inactive,inactive,inactive,inactive,inactive,inactive,inactive,inactive,–,–,–,–
Nc1ccc(S(=O)(=O)Nc2ccccn2)cc1,–,–,inactive,inactive,inactive,inactive,inactive,–,inactive,inactive,inactive,–,–,-13.7%,-1.88%
NCCCC(O)(P(=O)(O)O)P(=O)(O)O,5.33%,1.25%,inactive,inactive,inactive,inactive,inactive,inactive,inactive,inactive,inactive,–,–,–,–
Nc1[nH]c(=O)ncc1F,–,–,inactive,inactive,inactive,inactive,inactive,inactive,–,inactive,inactive,–,–,6.35%,1.39%
CCn1cc(C(=O)O)c(=O)c2cc(F)c(N3CCNCC3)cc21,–,–,inactive,inactive,inactive,inactive,inactive,inactive,inactive,–,inactive,–,–,-24.5%,-18%
COc1cnc(NS(=O)(=O)c2ccc(N)cc2)nc1,–,–,inactive,inactive,inactive,inactive,inactive,inactive,inactive,inactive,inactive,–,–,3.37%,2.7%
Cc1oc(=O)oc1CN1CCN(c2cc3c(cc2F)c(=O)c(C(=O)O)c2n3C(C)S2)CC1 (configuration not stated),–,–,11.2 µM (active),3.98 µM (active),6.31 µM (active),11.2 µM (active),8.91 µM (active),12.6 µM (active),10 µM (active),10 µM (active),12.6 µM (active),11.2 µM (active),8.91 µM (active),–,–
CN(C)c1ccc(C(=C2C=CC(=[N+](C)C)C=C2)c2ccc(N(C)C)cc2)cc1,–,–,0.282 µM (active),0.251 µM (active),0.355 µM (active),0.447 µM (active),0.282 µM (active),0.501 µM (active),0.355 µM (active),0.398 µM (active),0.178 µM (active),0.224 µM (active),0.282 µM (active),–,–
Cc1cccc(Nc2ccncc2S(=O)(=O)NC(=O)NC(C)C)c1,–,–,inactive,inactive,inactive,inactive,inactive,inactive,inactive,inactive,inactive,–,–,-0.953%,11.1%
CCc1cc(C(N)=S)ccn1,-0.167%,3.61%,inactive,inactive,inactive,inactive,inactive,inactive,inactive,inactive,inactive,–,–,–,–
COc1cc([C@@H]2c3cc4c(cc3[C@H](O)[C@H]3COC(=O)[C@H]23)OCO4)cc(OC)c1OC,–,–,2.24 µM (active),0.316 µM (active),11.2 µM (active),5.01 µM (active),3.55 µM (active),8.91 µM (active),–,–,3.55 µM (active),8.91 µM (active),8.91 µM (active),–,–
NC(=O)N1c2ccccc2CC(=O)c2ccccc21,-5.05%,-8.83%,inactive,inactive,inactive,inactive,inactive,inactive,inactive,inactive,inactive,–,–,–,–

SMILES,"activity, negative = inhibition [1, 2]","activity, negative = inhibition [1, 3]",Potency (3D7),Potency (7G8),Potency (AA1029),Potency (AS120),Potency (ATS189),Potency (ATS95),Potency (C2A),Potency (CP185),Potency (CP191),Potency ([1]; parasite line A),Potency ([1]; parasite line B),"activity, negative = inhibition [1, 4]","activity, negative = inhibition [1, 5]"
O=S(=O)(O)CCS,8.7%,5.78%,inactive,inactive,inactive,inactive,inactive,inactive,inactive,inactive,inactive,–,–,–,–
CNC(=O)c1cc(Oc2ccc(NC(=O)Nc3ccc(Cl)c(C(F)(F)F)c3)cc2)ccn1,–,–,–,1 µM (active),–,10 µM (active),–,–,–,–,–,–,–,–,–
CCn1cc(C(=O)O)c(=O)c2cc(F)c(N3CCNCC3)nc21,–,–,inactive,–,–,–,inactive,inactive,inactive,inactive,inactive,–,–,-33.7%,-38.9%
CCOC(=O)c1ccc(OC(=O)CCCCCN=C(N)N)cc1,–,–,–,3.55 µM (active),inactive,inactive,–,inactive,inactive,inactive,–,–,–,-3.04%,4.29%
COc1cccc(N(C)C(=S)Oc2ccc3c(c2)CCCC3)n1,-29.5%,-22.3%,–,–,inactive,–,inactive,inactive,inactive,inactive,–,–,–,–,–
CCOc1cc(N)c(Cl)cc1C(=O)NCC1CN(Cc2ccc(F)cc2)CCO1 (configuration not stated),–,–,–,11.2 µM (active),12.6 µM (active),8.91 µM (active),5.01 µM (active),10 µM (active),11.2 µM (active),10 µM (active),3.98 µM (active),2.51 µM (active),11.2 µM (active),–,–
OC(Cn1cncn1)(Cn1cncn1)c1ccc(F)cc1F,5.43%,–,inactive,inactive,inactive,inactive,inactive,inactive,inactive,inactive,inactive,–,–,–,–
O=C(O)c1cn(C2CC2)c2cc(N3CCNCC3)c(F)cc2c1=O,–,–,inactive,3.16 µM (active),–,–,inactive,–,inactive,–,inactive,–,–,–,-28.9%
COc1ccc(C(=O)CC(=O)c2ccc(C(C)(C)C)cc2)cc1,0.965%,–,inactive,–,inactive,inactive,inactive,inactive,inactive,inactive,inactive,–,–,–,–
Oc1c(Cl)cc(Cl)c2cccnc12,–,–,–,6.31 µM (active),–,11.2 µM (active),8.91 µM (active),7.94 µM (active),–,11.2 µM (active),11.2 µM (active),–,10 µM (active),–,–
O=c1oc2c(O)c(O)cc3c(=O)oc4c(O)c(O)cc1c4c23,–,–,1 µM (active),2.82 µM (active),inactive,1.41 µM (active),–,–,–,inactive,inactive,–,–,–,–
C[C@@H](NCCCc1cccc(C(F)(F)F)c1)c1cccc2ccccc12,–,–,11.2 µM (active),1.12 µM (active),6.31 µM (active),3.98 µM (active),7.08 µM (active),7.08 µM (active),8.91 µM (active),11.2 µM (active),–,–,5.62 µM (active),–,–
CCCCOc1ccc(CC(=O)NO)cc1,–,–,0.562 µM (active),1.78 µM (active),–,3.55 µM (active),–,3.55 µM (active),1.58 µM (active),3.98 µM (active),2.24 µM (active),1.12 µM (active),–,–,–
CCC(C)(C)c1ccc(CC(C)CN2C[C@@H](C)O[C@@H](C)C2)cc1 (some centres not stated),-5%,-10.4%,–,10 µM (active),inactive,inactive,inactive,inactive,inactive,inactive,inactive,–,–,–,–
CC(N)C12CC3CC(CC(C3)C1)C2 (configuration not stated),7.36%,-12%,–,–,–,–,–,–,inactive,–,inactive,–,–,–,–
CCCCCCNC(=O)n1cc(F)c(=O)[nH]c1=O,–,–,4.47 µM (active),5.01 µM (active),–,–,–,–,12.6 µM (active),–,–,–,–,–,–
COc1c(N2CCNC(C)C2)c(F)cc2c(=O)c(C(=O)O)cn(C3CC3)c12 (configuration not stated),-14.8%,-1.5%,inactive,–,–,inactive,inactive,inactive,inactive,inactive,inactive,–,–,–,–
C1CCC(C(CC2CCCCN2)C2CCCCC2)CC1 (configuration not stated),–,–,7.94 µM (active),1.26 µM (active),11.2 µM (active),7.94 µM (active),11.2 µM (active),11.2 µM (active),11.2 µM (active),10 µM (active),11.2 µM (active),–,8.91 µM (active),–,–
CN(Cc1cc(Br)cc(Br)c1N)C1CCCCC1,-5.78%,-15.1%,–,–,inactive,inactive,inactive,–,inactive,inactive,inactive,–,–,–,–
CCn1cc(C(=O)O)c(=O)c2cc(F)c(N3CCN(C)CC3)cc21,–,-21.5%,inactive,–,–,–,–,–,–,–,–,–,–,–,–
CC(=O)Oc1ccccc1C(=O)Nc1ncc([N+](=O)[O-])s1,1.42%,8%,–,10 µM (active),inactive,inactive,inactive,inactive,inactive,inactive,inactive,–,–,–,–
